Test results published in PubChem BioAssay (NCATS).
Records with an inconclusive call do not appear. A call without a number means that no potency is given here. The source made the active and inactive calls. Calls come from the whole dose curve; as a rule, active = well fitted inhibition curve with a large enough effect; inconclusive = small, poorly fitted or top-dose-only effect; inactive = no such curve, though single readings can be large or run the other way.

These molecules were tested against Retinaldehyde dehydrogenase 3 (Homo sapiens) (UniProt P47895) (assay: qHTS for Inhibitors of the Aldehyde Dehydrogenase Family (ALDH1A3) Primary screen (AID 2061315)). Conditions: ALDH inhibition qHTS; series mostly up to 56 µM.

| SMILES | Potency | activity change, negative = inhibition |
| --- | --- | --- |
| CC(=O)OCC1=CCC2C(C)(C)CCCC2(C)C12CCC(C)(CC(=O)O)O2 (configuration not stated) | inactive |  |
| O=c1cc(N2CCN(c3cccc(C(F)(F)F)c3)CC2)[nH]c(=O)n1C1CCCCC1 | inactive |  |
| CC(C)C1=CC2=CCC3[C@](C)(CCC[C@@]3(C)C(=O)O)C2CC1=O (some centres not stated) | inactive |  |
| C/C=C(\C)C(=O)OC[C@H]1O[C@H](O[C@H]2O[C@H](CO)[C@@H](OC(=O)/C(C)=C/C)[C@H](O)[C@H]2O[C@@H]2O[C@H](CO)[C@@H](O)[C@H](O)[C@H]2O)[C@H](O[C@@H]2O[C@H](CO)[C@@H](O)[C@H](O)[C@H]2O)[C@@H](O)[C@@H]1O | inactive |  |
| CC(=O)OC(C)(C)/C=C/C(=O)[C@](C)(O)[C@H]1C(O)C[C@@]2(C)[C@@H]3CC=C4[C@@H](C=C(O[C@@H]5O[C@H](CO)[C@@H](O)[C@H](O)[C@H]5O)C(=O)C4(C)C)[C@]3(C)C(=O)C[C@]12C (some centres not stated) | inactive |  |
| CC1(C(=O)O)CCCC2(C)C3CC4C5CC3(CCC12)CC45C (configuration not stated) | inactive |  |
| CC1(C)CC[C@]2(C(=O)O[C@@H]3O[C@H](CO)[C@@H](O)[C@H](O)[C@H]3O)CC[C@]3(C)C(=CCC4[C@@]5(C)CC[C@H](O[C@@H]6O[C@H](C(=O)O)[C@@H](O)[C@H](O)[C@H]6OC6OC(CO)C(O)C(O)C6O)C(C)(C)C5CC[C@]43C)[C@@H]2C1 (some centres not stated) | inactive |  |
| CC1(C)OC(=O)C(OCC2CC2)=C1c1ccc(S(C)(=O)=O)cc1 | inactive |  |
| CC(=O)O[C@H]1[C@H](O[C@H]2[C@@H]3C=CO[C@@H](O[C@@H]4O[C@H](CO)[C@@H](O)[C@H](O)[C@H]4O)[C@@H]3[C@@]3(CO)O[C@@H]23)O[C@@H](C)[C@H](OC(=O)/C=C/c2ccccc2)[C@H]1OC(=O)/C=C/c1ccccc1 | inactive |  |
| CC(=O)O[C@@H]1[C@H](O)[C@@H](O[C@@H]2O[C@@H](C)[C@H](O[C@@H]3OC[C@@H](O)[C@H](O[C@@H]4OC[C@@H](O)[C@H](O)[C@H]4O)[C@H]3O)[C@@H](O[C@@H]3O[C@H](CO)[C@@H](O)[C@H](O)[C@H]3O)[C@H]2O)[C@H](OC(=O)[C@]23CCC(C)(C)C[C@H]2C2=CCC4[C@@]5(C)CC[C@H](O[C@@H]6O[C@H](C(=O)O)[C@@H](O)[C@H](O[C@@H]7OC[C@@H](O)[C@H](O)[C@H]7O)[C@H]6O[C@@H]6O[C@H](CO)[C@H](O)[C@H](O)[C@H]6O)[C@@](C)(C=O)C5CC[C@@]4(C)[C@]2(C)CC3)O[C@@H]1C (some centres not stated) |  | -8.36% [at 11.2 µM] (inactive) |
| Cc1ccc(N2CCN(S(=O)(=O)N3CCCCC3)CC2)c(C)c1 | inactive |  |
| N#C[C@@H]1CCCN1C(=O)CNC12CC3CC(CC(O)(C3)C1)C2 | inactive |  |
| CC(O)/C=C/C1(O)C(C)C(O)C(O[C@@H]2O[C@H](CO)[C@@H](O)[C@H](O)[C@H]2O)CC1(C)C (some centres not stated) | inactive |  |
| CC(=O)O[C@H]1[C@H](OC(=O)C(C)C)[C@]2(C)OC3(CC[C@]2(C)[C@H]2CCC[C@]4(CO4)[C@]12C)COC(=O)C3 (some centres not stated) | inactive |  |
| C[C@@H]1O[C@@H](OC2C(O[C@H]3[C@H](O[C@H]4CC[C@@]5(C)C(CC[C@]6(C)C5CC=C5C7CC(C)(C)CC(O)[C@]7(C)CC[C@]56C)C4(C)C)O[C@H](C(=O)O)[C@@H](O)[C@@H]3O)OC(CO)C(O)C2O)[C@H](O)[C@H](O)[C@H]1O (some centres not stated) | inactive |  |
| C=C1C(=O)O[C@H](CCC)[C@H]1C(=O)O | inactive |  |
| CC/C=C(\C(=O)N[C@@H]1C(=O)N2C(C(=O)OCOC(=O)C(C)(C)C)=C(COC(N)=O)CS[C@H]12)c1csc(N)n1 | inactive |  |
| CC(O)(CC(=O)O)CC(=O)OCc1ccc(O[C@@H]2O[C@H](CO)[C@@H](O)[C@H](O)[C@H]2O)cc1 (some centres not stated) | inactive |  |
| CC(C)(C)OC(=O)N1CCC(OCc2nc(-c3ccncc3)no2)CC1 | inactive |  |
| CC(C)=CCC[C@](C)(O[C@@H]1O[C@H](CO[C@@H]2OC[C@@H](O)[C@H](O)[C@H]2O)[C@@H](O)[C@H](O)[C@H]1O)[C@H]1CC[C@]2(C)[C@@H]1[C@H](O)C[C@@H]1[C@@]3(C)CC[C@H](O[C@@H]4O[C@H](CO)[C@@H](O)[C@H](O)[C@H]4O)C(C)(C)[C@@H]3CC[C@]12C | inactive |  |
| CC(C)=C1C[C@@]2(C)C(=CC1=O)CC[C@@H](OC(=O)/C(C)=C/CO)[C@@H]2C | inactive |  |
| C=C1CCC2C(OC(=O)C2(O)COC(C)=O)C2C(=C)C(O)CC12 (configuration not stated) | inactive |  |
